High-throughput results from PubChem BioAssay.
The list is not random: actives were taken first. Their share in the collection is about 0.56%.
N-glyco inh = N-linked glycosylation inhibition; D54 ERlucT glycosylation luciferase reporter, 24 h; percent of 100 nM tunicamycin response; reporter increase, % at 12.5 µM; AID 588692; hit rate 0.23% among 360,000;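 active = mean luciferase reporter signal, scaled so untreated is 0 and the glycosylation-blocking control 100, at or above a set limit in every replicate; inconclusive = mean reaches the limit but not every replicate does; inactive = mean below the limit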;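 also: luciferase carries N-glycosylation sites so blocking glycosylation raises the light; 0% = median of neutral control wells and 100% = median of 100 nM tunicamycin wells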
PDI inh = blocks human protein disulfide isomerase activity | inhibition, % at 10 µM | P07237 | hit rate 0.052% among 350,000 | PDI insulin aggregation turbidity, A650, 90 min;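 active = mean inhibition across replicates of 30% or more, whatever share of single replicates reach that level; inconclusive = mean inhibition below 30% while every single replicate reaches 30%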
Vif imaging = inhibitors of HIV Vif | HEK293T cells, Vif self-association by quenched fluorescence, imaging, 24 h | inhibition, % at 7.49 µM | hit rate 0.35% among 340,000 | AID 602346; in the data active = inhibition above about 50%, passing the limit was not always enough; inconclusive = no clear call, values can overlap the other calls; inactive = below about 31%
PvdQ acylase = P. aeruginosa PvdQ acylase inhibition | purified PvdQ acylase, fluorescence plate reader | inhibition, % at 10 µM | hit rate 0.063% among 340,000 | AID 488965; in the data active = inhibition above about 30%, passing the limit was not always enough; inconclusive = no clear call, values can overlap the other calls;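 also: 0% = vehicle neutral wells and 100% = reference inhibitor wells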
ERp5 block = ERp5 (human) disulfide isomerase inhibition; AID 651711; hit rate 0.05% among 350,000; Q15084; ERp5 insulin aggregation, absorbance 650 nm, 90 min; inhibition, % at 9.99 µM;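 active = mean replicate inhibition above about 25%, with every replicate also reaching it, limit read from the data, passing the limit was not always enough; inconclusive = only one of those two criteria met; inactive = neither criterion met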
Target sequence (Q15084 whole entry, looked up): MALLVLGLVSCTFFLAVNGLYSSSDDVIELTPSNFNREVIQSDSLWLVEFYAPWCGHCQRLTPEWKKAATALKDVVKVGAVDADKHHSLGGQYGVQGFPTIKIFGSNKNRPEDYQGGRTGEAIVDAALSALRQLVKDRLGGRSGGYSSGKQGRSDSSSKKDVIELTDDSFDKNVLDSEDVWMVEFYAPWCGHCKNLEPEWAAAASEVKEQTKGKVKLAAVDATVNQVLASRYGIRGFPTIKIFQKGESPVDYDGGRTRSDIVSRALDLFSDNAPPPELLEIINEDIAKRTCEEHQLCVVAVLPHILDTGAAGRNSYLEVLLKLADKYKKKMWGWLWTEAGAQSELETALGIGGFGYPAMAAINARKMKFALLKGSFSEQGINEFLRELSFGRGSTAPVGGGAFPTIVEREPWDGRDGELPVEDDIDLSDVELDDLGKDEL
The depositor's hits bear a star; i = inactive; ? = inconclusive; . = no result shown.

SMILES	N-glyco inh	PDI inh	Vif imaging	PvdQ acylase	ERp5 block
Cn1cnc([N+](=O)[O-])c1Sc1nc2ccccc2[nH]1	29*	9	5	.	0
O=C(NC1CCCCC1)c1cccc2c1C(=O)c1ccc(-c3ccc(OC(F)(F)F)cc3)cc1S2(=O)=O	20	7	2	6	7
COc1ccc2nc(C)cc(Nc3ccc(N4CCN(C)CC4)cc3)c2c1	67*	18	-10	12	1
Cc1cccc(-n2ncc3c(NCc4ccc5c(c4)OCO5)ncnc32)c1	0	-18	-12	-3	.
Cc1ccc(Cn2c(SC3CCOC3=O)nc3ccccc3c2=O)cc1 (stereo not drawn)	-1	4	-8	-8	.
Cc1ccc(C2SCC(=O)N2Cc2cn3ccsc3n2)o1 (stereo not drawn)	0	0	10	-25	.
c1ccc2sc(-c3ccc4c(c3)OCO4)nc2c1	-16	-4	-5	49*	.
Cn1nc(C(F)(F)F)c(/C=N/OC(=O)c2ccccc2)c1SCc1ccc(Cl)cc1	73*	-2	-9	-11	.
Clc1ccc(C2=Nn3c(nnc3-c3n[nH]c4c3CCC4)SC2)cc1	37*	-1	28	-10	.
O=CNC1(c2ccccc2)CCCCC1	0	1	2	94*	4
CN(C)CCNC(=O)c1cccc2[nH]c(-c3ccncc3)nc12	68*	2	-6	-10	-2
O=C(CCn1c(=S)oc2ccccc21)Nc1ccc(F)cc1	-1	1	0	-16	-3
Cc1ccc(O)c(C2=NNC(c3ccc(Cl)cc3)C2)c1 (stereo not drawn)	-6	1	0	-2	-1
O=C(O)c1ncn(Cc2ccc(Br)cc2)c1C(=O)O	2	0	4	-8	-4
O=C(CCCCCCC(=O)Nc1ccccc1)NO	858*	0	152*	-14	4
Cc1ccc(S(=O)(=O)NCC(=O)N(CC(=O)NCC2CCCO2)c2ccc(Cl)cc2)cc1 (stereo not drawn)	2	4	-4	-10	-3
COC(=O)COc1ccc(/C=N/NC(=O)CN(c2ccccc2OC)S(=O)(=O)c2ccccc2)cc1	-11	-5	57*	6	0
Cc1cccc(NC(=O)c2ccc3c(c2)OCCO3)n1	-10	-8	-10	37*	.
COC(=O)c1cccc(Nc2c3c(nc4ccccc24)CCC3)c1	22	-6	-12	2	0
CN1/C(=C\C=C(C#N)C#N)C(C)(C)c2ccccc21	2	2	119*	14	-2
CC1CCN(S(=O)(=O)c2ccc(NC(=O)Cn3nnc(-c4ccccc4)n3)cc2)CC1	47*	-3	-3	-6	.
COCCN(C(=O)CCC(=O)Nc1cc(C)on1)C(C(=O)NC1CCCC1)c1ccccc1C (stereo not drawn)	-1	1	16	-7	7
CC(=O)Nc1sc(C)c(C)c1C(=O)OCC(=O)Nc1ccccc1	85*	-6	-9	-7	7
CC1CCCCC1NC(=O)CO/N=C/c1ccccc1OC(F)F (stereo not drawn)	-1	1	91*	-13	-8
COc1ccc(C(NC(=O)CNC(C)=O)C(=O)Nc2ccc3c(c2)OCCO3)cc1 (stereo not drawn)	0	0	51*	-19	.
SMILES	N-glyco inh	PDI inh	Vif imaging	PvdQ acylase	ERp5 block
CCC(NC(=O)N(Cc1ccccc1)Cc1ccc2c(c1)OCO2)(C(F)(F)F)C(F)(F)F	-2	12	2	1	.
COc1cccc(CNc2ccc3c(c2)CCC3)c1	-7	-7	60*	2	.
CCCc1nnc(NC(=O)c2cc3ccccc3oc2=O)s1	1	4	-16	-14	.
CCCNC(=O)C1(C)CCN(C(=O)c2cccc(OC(F)(F)F)c2)C1 (stereo not drawn)	0	-3	.	.	2
CCN(CC)CCCN=C1N[C@@H](c2cccc(C(F)(F)F)c2)C(C(=O)OC)=C(C)N1CC	-1	-7	19	-5	4
CCCn1nnc(NC(=O)C(c2ccccc2)c2ccccc2)n1	0	-3	50*	-19	.
CNc1c(N)c(=O)oc2ccccc12	-1	11	10	-11	-10
CCOc1ccccc1C1N=C(c2ccc(OC)cc2)CC(c2ccccc2O)N1 (stereo not drawn)	7	1	1	-6	0
CCN(CC)S(=O)(=O)c1cccc(C(=O)N/N=C/c2ccc([N+](=O)[O-])o2)c1	51*	-2	-3	-2	0
Cc1ccc(CCNC(=O)CCS(=O)(=O)c2ccc(Br)cc2)cc1	0	-6	5	30*	0
CCOC(=O)c1c(C)[nH]c(C(=O)OCC(=O)Nc2cc(C)ccc2OC)c1C	-1	-2	-3	3	.
O=C(Cn1cc(C(=O)C(=O)N2CCOCC2)c2ccccc21)Nc1cccc(C(F)(F)F)c1	1	1	70*	.	1
CC(C)CNC(=O)C(=O)NC1CCCC1	2	-3	.	1	.
Fc1ccc(Cn2c(SCc3ccc(F)c(F)c3)nnc2C(F)(F)F)cc1	-5	-2	9	-6	.
O=c1[nH]c(=O)n([C@H]2C[C@H](O)[C@@H](CO)O2)cc1Br	48*	.	4	-12	-2
O=C1CN(S(=O)(=O)c2cc(Br)ccc2Br)CCN1	5	0	5	-7	10
O=C(c1cccc([N+](=O)[O-])c1)N1CC2C3C=CC(C3)C2C1 (stereo not drawn)	0	-6	-11	43*	-9
Cc1csc(NC(=O)c2ccc(COc3ccccc3)o2)n1	1	-4	9	-6	4
COC(=O)c1cccc(NC(=O)CSc2nnc(-c3ccco3)o2)c1	3	-7	58*	4	2
O=C(/C=C/c1ccccc1)Nc1ncn[nH]1	16	0	59*	-5	-5
COc1ccc(-n2nc(C(=O)NCC(=O)Nc3cccc(Cl)c3)c3ccccc3c2=O)cc1OC	4	2	53*	-11	-1
CCOC1=NN(c2ncc(C(F)(F)F)cc2Cl)C(=O)C1	-1	0	-1	-12	-1
Cc1ccc(NC(=O)Cn2c(O)c(N=NC(N)=S)c3ccccc32)cc1	10	4	66*	-3	1
C[C@H]1CN([C@@H](C)CO)C(=O)c2cccc(NC(=O)Nc3ccc(F)cc3)c2O[C@H]1CN(C)Cc1ccncc1	.	.	.	.	-9
CC(C)C[C@H](NC(=O)N1CCn2c1nc1ccccc12)C(=O)N[C@@H](Cc1ccccc1)C(=O)O	2	.	5	-11	0
CCOc1ccc(NC(=S)Nc2ccccc2C2CC2)cc1	1	8	-4	1	-5
O=C(O)c1ccc(N/N=C/C=C/c2ccccc2[N+](=O)[O-])cc1	4	9	54*	12	0
